Results on 40 compounds are retold here after PubChem BioAssay (NCATS).

Results filed as inconclusive are left out. Unmarked numbers belong to inactive results. Calls of active or inactive are those of the source. Calls follow the shape of the dose curve; as a rule, active = well fitted inhibition curve with a large enough effect; inconclusive = small, poorly fitted or top-dose-only effect; inactive = no such curve, though single readings can be large or run the other way.

The first test deals with Retinal dehydrogenase 2 (Homo sapiens) (UniProt O94788). Nature of the test: qHTS for Inhibitors of the Aldehyde Dehydrogenase Family (ALDH1A2) Confirmation screens (AID 2061314). Also: nearly all actives have a fitted effect of over 65% in size. Also: potency is read from the fitted curve at half-maximal effect. As to activity, negative = inhibition: % is scaled to controls: 0 for no effect and ±100 for the full control effect. The settings on record: ALDH1A2 enzyme inhibition qHTS confirmation; series mostly up to 45.9 µM; activity, negative = inhibition: at the top concentration. (In general: In qHTS, concentration-response curves come from the screen itself.)
On to `C=C1C(=O)O[C@@H]2[C@H]1CC(=O)[C@H](C)[C@@](O)(C(=O)/C=C/C)[C@H]2OC(=O)C(C)CC` (stereo partly drawn), for which the Potency was 4.4 µM (active).

For `O=C1NC(=O)C(c2cnc3ccccn23)=C1c1cn2c3c(cccc13)CN(C(=O)N1CCOCC1)CC2`, the “activity, negative = inhibition” value is -22%.

With `CC1(C)C2CCC1(C)C(OC(=O)C(O)(CC(=O)O)CC(=O)O)C2` (stereo not drawn), the “activity, negative = inhibition” value is -17.8% [at 25.6 µM].

In the case of `Cc1ccc(CNc2ncnc3ccc(-c4ccc(CO)o4)cc23)o1`, the “activity, negative = inhibition” value is -22%.

A further test has as its target Retinaldehyde dehydrogenase 3 (Homo sapiens) (UniProt P47895). Nature of the test: qHTS for Inhibitors of the Aldehyde Dehydrogenase Family (ALDH1A3) Primary screen (AID 2061315).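 Also: plate controls were DMSO vehicle for no effect and reference inhibitor for full effect.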 The following applies: ALDH inhibition qHTS; series mostly up to 56 µM; activity change, negative = inhibition: at the top concentration.
For the compound `CC(C)=CCC(O)[C@](C)(O)C1[C@H](O)C[C@@]2(C)C3CC=C4C(C[C@H](O)[C@@H](O[C@@H]5O[C@H](CO)[C@@H](O)[C@H](O)[C@H]5O)C4(C)C)[C@]3(C)C(=O)C[C@]12C` (stereo partly drawn), the “activity change, negative = inhibition” value is -10.5% [at 16.9 µM].

Regarding `O=C(/C=C/c1ccccc1)OC[C@]12O[C@H]1[C@@H](O)[C@@H]1C=CO[C@@H](O[C@@H]3O[C@H](CO)[C@@H](O)[C@H](O)[C@H]3O)[C@@H]12`, the “activity change, negative = inhibition” value was 3.64% [at 28 µM].

For `CC(O)(CC(=O)O)CC(=O)OCc1ccc(O[C@@H]2O[C@H](CO)[C@@H](O)[C@H](O)[C@H]2O)cc1` (stereo partly drawn), the “activity change, negative = inhibition” value was 2.87% [at 28 µM].

For the compound `CC1CCC2(C=O)C(CO)=CCCC2C1(C)CC(=O)O` (stereo not drawn), the “activity change, negative = inhibition” value was -10.6%.

`C=C1C2CCC3CC2(CC(O)C2(O)C1CC(OC1OC(CO)C(O)C(O)C1O)C2(C)C)CC3(C)O` (stereo not drawn): the “activity change, negative = inhibition” value was -19.8% [at 28 µM].

Regarding `COc1cccc2c1CCC[C@H]2CN(C)CCc1ccc2ccoc2c1`, the “activity change, negative = inhibition” value is -0.263%.

Take `CC(C)NC[C@H](O)COc1ccc(CCOCC2CC2)cc1`: the “activity change, negative = inhibition” value is -1.45%.

With `C/C(=C/CCC(CO)C1CCC2(C)C3CCC4C(C)(C)C(OC5OC(CO)C(O)C(O)C5O)CC(O)C45CC35CCC12C)COC1OC(CO)C(O)C(O)C1O` (stereo not drawn), the “activity change, negative = inhibition” value was 18.1% [at 16.9 µM].

As for `CC(=O)c1cc2c(cc1O)OC(C)(C)C=C2`, the “activity change, negative = inhibition” value was -13.3%.

For `CC(C)(C)CCN1C[C@@H]2C(CNC(=O)c3cc(Cl)cc(Cl)c3)[C@@H]2C1` (stereo partly drawn), the “activity change, negative = inhibition” value is -12.2%.

Take `C=C1C(=O)O[C@@H]2[C@H]1CC(=O)[C@H](C)[C@@](O)(C(=O)/C=C/C)[C@H]2OC(=O)C(C)CC` (stereo partly drawn): the “activity change, negative = inhibition” value is 3.01%.

As for `OCC1=C[C@@H](O)[C@@H]2C=CO[C@@H](O[C@@H]3O[C@H](CO)[C@@H](O)[C@H](O)[C@H]3O)[C@H]12`, the “activity change, negative = inhibition” value is -10.8%.

With `CC(C)(OC1OC(CO)C(O)C(O)C1O)C1CCC(O)(CO)C2CC(O)C(C)(O)C2C1` (stereo not drawn), the “activity change, negative = inhibition” value is -0.503% [at 28 µM].

Regarding `CC(=O)NC(C(=O)OC1CCC(C)(C)C2CC=C3C(=O)OCC3(O)C12C)C(C)C` (stereo not drawn), the “activity change, negative = inhibition” value was 0.315% [at 28 µM].

With `C[C@]12CCC[C@](C)(C(=O)O)C1[C@@H](O)[C@@H](O)C13CC(CCC12)C(CO)(O[C@@H]1O[C@H](CO)[C@@H](O)[C@H](O)[C@H]1O)C3` (stereo partly drawn), the “activity change, negative = inhibition” value was -12.7% [at 28 µM].

For `CCc1cc(S(=O)(=O)O)c2cc(C(C)C)cccc1-2`, the “activity change, negative = inhibition” value was -18.6%.

Consider `CC1=CC[C@]2(C(=O)O[C@@H]3O[C@H](CO[C@@H]4O[C@H](CO)[C@@H](O[C@@H]5O[C@@H](C)[C@H](O)[C@@H](O)[C@H]5O)[C@H](O)[C@H]4O)[C@@H](O)[C@H](O)[C@H]3O)CC[C@]3(C)C(CCC4[C@@]5(C)C[C@@H](O)[C@H](O)[C@@](C)(CO)C5CC[C@]43C)C2C1C` (stereo partly drawn), for which the “activity change, negative = inhibition” value was -0.0299% [at 16.9 µM].

Turning to `Nc1nc2c(ncn2CCC(CO)CO)c(=O)[nH]1`, the “activity change, negative = inhibition” value was 0.891%.

Consider `CCN1CCN(Cc2ccc(-c3cc4c(NC(C)c5ccccc5)ncnc4[nH]3)cc2)CC1` (stereo not drawn), for which the “activity change, negative = inhibition” value was 10.4%.

In the case of `COC1CC(O[C@H]2CC[C@@]3(C)C(CCC4C3[C@H](OC(C)=O)[C@@H](OC(=O)/C=C/c3ccccc3)[C@]3(C)C(C(C)=O)CC[C@]43O)C2)OC(C)C1OC1CC(OC)C(OC2CC(OC)C(OC3OC(C)C(OC4OC(CO)C(O)C(O)C4O)C(OC)C3O)C(C)O2)C(C)O1` (stereo partly drawn), the activity change, negative = inhibition was 5.71% [at 11.2 µM].

On to `OC[C@H]1O[C@@H](OC[C@H]2O[C@@H](OC/C=C/c3ccccc3)[C@H](O)[C@@H](O)[C@@H]2O)[C@@H](O)[C@@H]1O`, for which the “activity change, negative = inhibition” value is 3.1% [at 28 µM].

With `C/C(=C\C1CCC(C)C2CCC3(C)OC123)C(=O)O` (stereo not drawn), the “activity change, negative = inhibition” value was 8.61%.

Turning to `COC(=O)CCc1cc2ccoc2c(OC)c1O[C@@H]1O[C@H](CO)[C@@H](O)[C@H](O)[C@H]1O`, the “activity change, negative = inhibition” value is -0.14% [at 28 µM].

Consider `C[C@]12CCC(=O)C=C1[C@@H](O)C[C@@H]1[C@@H]2[C@@H](O)C[C@@]2(C)[C@H]1CC[C@]2(O)C(=O)CO`, for which the “activity change, negative = inhibition” value was -4.24%.

On to `[N-]=[N+]=N[C@]1(CO)O[C@@H](n2ccc(=O)[nH]c2=O)[C@@H](O)[C@@H]1O`, for which the “activity change, negative = inhibition” value was 1.38%.

Consider `CC(C)C1=CC2C(CC[C@]2(C)O)[C@](C)(O)CC1` (stereo partly drawn), for which the “activity change, negative = inhibition” value is 11.1%.

As to `CC1(C)CCCC2(C)C=C(C(=O)O)C(O)CC12` (stereo not drawn), the “activity change, negative = inhibition” value is -9.77%.

`Cc1cc(O)c(C(C)C)cc1O[C@@H]1O[C@H](CO)[C@@H](O)[C@H](O)[C@H]1O`: the “activity change, negative = inhibition” value was -23.2%.

On to `CC1=CC(=O)C2(OC3OC(C)C(O)C(OC(=O)/C=C/c4ccccc4)C3O)C=COC(OC3OC(CO)C(O)C(O)C3O)C12` (stereo not drawn), for which the “activity change, negative = inhibition” value is -24% [at 16.9 µM].

As for `CC/C=C\CC1C(=O)C=CC1(CCCCC1CCC(=O)O1)OC(C)=O` (stereo not drawn), the “activity change, negative = inhibition” value is 2.21%.

As for `C=C1C(OC2OCC(O)C(O)C2O)CC2C(C)(C)C(O)CCC2(C)C1CC/C(C)=C\CO` (stereo not drawn), the “activity change, negative = inhibition” value is -6.31% [at 28 µM].

On to `CCC(C)C(=O)O[C@H]1C[C@](C)(O)[C@]23OC(C)(C)[C@H](C[C@H](OC(=O)c4ccccc4)[C@]2(COC(C)=O)[C@H]1OC(=O)C(C)CC)[C@H]3OC(C)=O` (stereo partly drawn), for which the “activity change, negative = inhibition” value is -0.699% [at 16.9 µM].

As to `CC1(C)C2CCC1(C)C(OC(=O)C(O)(CC(=O)O)CC(=O)O)C2` (stereo not drawn), the “activity change, negative = inhibition” value was -12.6%.

Regarding `CCC(C)CC(=O)OC1C(=O)C(CO)=CC(O)C1C(C)C` (stereo not drawn), the “activity change, negative = inhibition” value was -5.34%.

As for `CC(C)=CCC[C@](C)(O[C@@H]1O[C@H](CO[C@@H]2O[C@H](CO)[C@@H](O)[C@H](O)[C@H]2O)[C@@H](O)[C@H](O)[C@H]1O)C1CC[C@]2(C)[C@@H]1[C@H](O)CC1[C@@]3(C)CC[C@H](O[C@@H]4O[C@H](CO)[C@@H](O)[C@H](O)[C@H]4O[C@@H]4O[C@H](CO)[C@@H](O)[C@H](O)[C@H]4O)C(C)(C)[C@@H]3CC[C@]12C` (stereo partly drawn), the “activity change, negative = inhibition” value was 14.2% [at 16.9 µM].

Regarding `C=C1CCC2C(C)(C)CCC[C@]2(C)[C@H]1CC/C(C)=C/C(=O)O` (stereo partly drawn), the “activity change, negative = inhibition” value was -1.97%.

Consider `Cc1ccc(CNc2ncnc3ccc(-c4ccc(CO)o4)cc23)o1`, for which the Potency entry was “inactive”.

`C[C@@H]1CC[C@]2(C(=O)O)CC[C@]3(C)C(=CCC4[C@@]5(C)C[C@@H](O)[C@H](O)[C@@](C)(CO)C5CC[C@]43C)C2[C@]1(C)O` (stereo partly drawn): the “activity change, negative = inhibition” value was -5.74% [at 28 µM].

Consider `Cc1cn2cc(C(=O)N(C)CCO)cc(NC3CCOc4cccc(C)c43)c2n1` (stereo not drawn), for which the “activity change, negative = inhibition” value is -14.6%.
